SMILES strings stand for the structures. The whole screen tested about 50,000 compounds, of which about 800 (1.6%) showed an effect of 50% or more. For the sample, strong results were picked, then their nearest neighbours and some compounds at random.

For this assay, the target named is Bcl-2-like protein 10 (Homo sapiens) (UniProt Q9HD36). Nature of the assay: TR3 peptide-Bcl-B binding displacers, biochemical primary FP assay, phenotype converters (AID 1240).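 Further: 0% = Bcl-B with tracer peptide and DMSO and 100% = tracer peptide lacking Bcl-B.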 The conditions noted are these: GST-Bcl-B / FITC-TR3 peptide fluorescence polarization; stronger effect = higher value; compound at 3.75 mg/L.
Bcl-2-like protein 10 (Homo sapiens), sequence (Q9HD36 whole entry, looked up): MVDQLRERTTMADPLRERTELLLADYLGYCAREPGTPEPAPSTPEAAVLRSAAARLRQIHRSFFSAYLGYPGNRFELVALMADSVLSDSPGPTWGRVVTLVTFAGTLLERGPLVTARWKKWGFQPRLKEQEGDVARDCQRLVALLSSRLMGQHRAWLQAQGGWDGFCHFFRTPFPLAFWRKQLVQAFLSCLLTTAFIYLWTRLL
With `CC(C)CCn1c(=O)[nH]c2ccccc21`, the displacement is 10.2%.

For `O=[N+]([O-])c1ccccc1-c1ccc(/C=N/n2cnnc2)o1`, the displacement came to 8.8%.

In the case of `CCOC(=O)C1=C(O)/C(=C/c2ccccc2)SC1=Nc1ccc([N+](=O)[O-])cc1`, the displacement was -0.9%.

As for `Cc1ccc(OCc2nnc(NC(=O)Nc3cccc(Cl)c3)s2)cc1C`, the displacement is 14.2%.

Consider `CCOc1cc(/C=C2/C=C(c3ccc(OC)cc3)OC2=O)cc(I)c1OC`, for which the displacement is -6%.

For the compound `O=C(Cn1cc(C=C2C(=O)NC(=S)NC2=O)c2ccccc21)Nc1ccccc1`, the displacement came to 130%.

On to `O=C1NC(=Nc2cccc(O)c2)S/C1=C\c1cccc(O)c1`, for which the displacement is 1.9%.

`CCc1ccc(/C=C(/C#N)c2nc(-c3ccc(Br)cc3)cs2)cc1`: the displacement was found to be -3.5%.

Consider `CCC(C)(C)C1CCc2c(sc(NC(=O)c3cnccn3)c2C(=O)OC)C1` (configuration not stated), for which the displacement was 6.1%.

In the case of `COc1ccc(C2CC(C(F)(F)F)n3ncc(C(=O)Nc4ccc(F)cc4F)c3N2)cc1OC` (configuration not stated), the displacement came out at -1.7%.

Consider `O=C1OC(c2ccccc2Br)=N/C1=C\c1cc2c(cc1Cl)OCO2`, for which the displacement came out at 116%.

Take `Cc1ccc(/C=C2\SC(N3CCC(C)CC3)=NC2=O)cc1`: the displacement came out at -15%.

On to `Cc1cccc(-c2noc(-c3ccc(C)c([N+](=O)[O-])c3)n2)c1`, for which the displacement was 76.1%.

For the compound `O=C1Nc2ccc(Br)c3cccc1c23`, the displacement amounted to 15.9%.

In the case of `COc1ccc(CNC(=O)CN(c2c(C)n(C)n(-c3ccccc3)c2=O)S(=O)(=O)c2ccccc2)cc1`, the displacement is -6.2%.

Turning to `CC(C)NC(=O)C1CC1(c1ccccc1)c1ccccc1` (configuration not stated), the displacement stood at 4.7%.

`COc1ccc(OC)c(NC(=O)CN(c2cc(Cl)cc(Cl)c2)S(C)(=O)=O)c1`: the displacement was -2.6%.

As to `O=c1[nH]c(=O)n(-c2ccc(Br)cc2)c(O)c1C=C1C=CC=N1`, the displacement was 123%.

For the compound `CCOc1cc(/C=C2\SC(=S)NC2=O)ccc1OCc1c(C)no[n+]1[O-]`, the displacement came out at 117%.

As to `O=C(NCc1ccccc1)c1nn2c(c1Cl)NC(c1ccc(Cl)cc1)CC2C(F)(F)F` (configuration not stated), the displacement was found to be 1.1%.

For the compound `COc1ccc(N2C(=O)c3ccccc3NC2c2ccc(OC)c(CN3C(=O)c4ccccc4C3=O)c2)cc1` (configuration not stated), the displacement is -4.2%.

In the case of `COCCOC(=O)c1ccc(NC(=O)COc2ccc3c(C)cc(=O)oc3c2)cc1`, the displacement was 90.3%.

Regarding `C=CCN(CC=C)C(=O)COc1ccc(Cl)cc1`, the displacement was -5.1%.

For the compound `COc1ccc(-n2c(O)c(C=Nc3cccc(Cl)c3)c(=O)[nH]c2=O)cc1`, the displacement worked out at 14.2%.

Regarding `COc1ccc(Br)cc1C(=O)Nc1ccc2oc(-c3ccccc3)nc2c1`, the displacement was -2.9%.

As to `O=C(O)CSc1nnc2c(n1)[nH]c1ccccc12`, the displacement was found to be 3.1%.

`CCOc1cc(/C=C2\C=C(c3ccc(OC)cc3)OC2=O)ccc1OC(C)=O`: the displacement was 92.4%.

In the case of `COc1ccc(Cl)cc1C(=O)N(Cc1ccccc1)C(C)C`, the displacement worked out at 11.9%.

As for `N#Cc1c(NCc2ccccc2)ccnc1SCc1ccccc1`, the displacement amounted to -4.8%.

Consider `COc1cc(C(=O)NCc2cccc3ccccc23)cc(OC)c1OC`, for which the displacement is 9.9%.

`CCOC(=O)c1c(NC(=O)c2ccc(C(=O)c3ccccc3)cc2)sc2c1CCC2`: the displacement is 10.7%.

As to `COc1ccc(C2=C/C(=C/c3ccc(OC)cc3OC)C(=O)O2)cc1`, the displacement came out at 144%.

In the case of `O=C1C(C=NCc2ccc(Cl)c(Cl)c2)=C(O)c2ccccc21`, the displacement was determined as 2.5%.

As for `COc1ccc(N2C(=O)NC(=O)/C(=C/c3ccc(Sc4ccc(C)cc4)o3)C2=O)cc1`, the displacement stood at 125%.

For the compound `CC(=O)n1cc(/C=C2\N=C(c3cccs3)OC2=O)c(-c2ccccc2)n1`, the displacement was -0.1%.

As to `COc1ccc2c(c1OC)C(=O)N(c1cccc(Cl)c1)C2=O`, the displacement is -23.7%.

On to `O=C(O)CN(c1ccccc1)S(=O)(=O)c1ccccc1[N+](=O)[O-]`, for which the displacement came out at 4.7%.

`COc1cc(C(=O)Oc2ccc(Cl)cc2C)cc(OC)c1OC`: the displacement stood at 2.1%.

Regarding `COc1cc(/C=N/Nc2ncc(C)c(=O)[nH]2)cc(OC)c1O`, the displacement was 6.6%.

On to `Cc1ccc(N2C(=O)C(Cl)=C(Nc3ccccc3F)C2=O)c(C)c1`, for which the displacement is 71.5%.

For `CN(C)c1ccc(/C=N/NC(=O)Cn2c3ccccc3c(=O)c3ccccc32)cc1[N+](=O)[O-]`, the displacement was found to be 2.3%.

For the compound `COc1ccc(NC(=O)c2cc(-c3ccc(OC)cc3OC)nc3ccccc23)c(OC)c1`, the displacement was -0.8%.

With `Cn1c2c(c(=O)n(C)c1=O)C(c1ccc(Br)cc1)C1=C(N2)c2ccccc2C1=O` (configuration not stated), the displacement is -10.4%.

As to `CSc1ccc(CN2CCN(C(=O)c3ccco3)CC2)cc1`, the displacement is -13.1%.

Consider `Cc1c(NC(=S)NC(=O)c2ccco2)cccc1-c1nc2ncccc2o1`, for which the displacement worked out at 9.2%.

As for `CC(=O)N1C(=O)/C(=C\C(=O)c2ccc([N+](=O)[O-])cc2)c2ccccc21`, the displacement is 0.8%.

Take `O=C(/C=C/c1ccc(-c2ccc(Cl)cc2)o1)c1ccccc1`: the displacement is 41.8%.

For `O=C(Nc1ccc2oc(-c3cccnc3)nc2c1)c1cccc(OCc2ccccc2)c1`, the displacement stood at 11%.

Turning to `Cc1c(Cc2ccccc2)sc(NC(=O)c2ccc(-c3ccccc3)cc2)c1C(N)=O`, the displacement amounted to -1.3%.

In the case of `CCOc1ccc(C(=O)Nc2ccc3oc(-c4ccccc4Br)nc3c2)cc1`, the displacement came to 14%.

Turning to `Cc1ccc(OCC(=O)N2CCCc3ccccc32)c(C)c1`, the displacement is 6%.

For `CCc1ccccc1NC(=O)c1cncc(Br)c1`, the displacement was 5.4%.

Regarding `O=C(Cc1ccc(Cl)cc1)Nc1ccc(Cl)cn1`, the displacement is 8.8%.

Turning to `O=C(COc1ccc2ccccc2c1)Nc1cc([N+](=O)[O-])ccc1F`, the displacement was 29.5%.

As for `CN1C(=O)C(=Cc2ccc(-c3cccc(Cl)c3Cl)o2)C(=O)N(C)C1=O`, the displacement stood at 4.6%.

Regarding `CCOc1ccc(/C=C2/SC(=S)NC2=O)cc1Cl`, the displacement was determined as 11.7%.

`COc1ccc(-c2csc(/C(C#N)=C/c3ccc(C)o3)n2)cc1OC`: the displacement came to -31.7%.

`COc1cc(/C=C2\C=C(c3ccc(Cl)cc3)OC2=O)c([N+](=O)[O-])cc1OC`: the displacement is -11.8%.

With `CN(C)c1ccc(/C=C(/C#N)C(=O)Nc2cccc(Br)c2)cc1`, the displacement is 53.8%.

For the compound `C=CCOc1ccc(/C=C2/C(=O)NN(c3ccc(C)c(Cl)c3)C2=O)cc1OC`, the displacement came out at 15.5%.

For `Cc1cc(Cl)ccc1OCC(N)=O`, the displacement is -0.8%.

Consider `CCOC(=O)C1=C(C)N=c2s/c(=C\c3ccc(Cl)cc3)c(=O)n2C1c1ccc2c(c1)OCO2` (configuration not stated), for which the displacement stood at 121%.

For `Cc1cc(C)c2oc(-c3ccc(NC(=O)COc4ccccc4[N+](=O)[O-])cc3)nc2c1`, the displacement turned out to be 89.3%.

Regarding `Cc1cc2[nH]c(=O)cc(-c3ccccc3)n2n1`, the displacement was -5.3%.

Regarding `COc1ccc(-c2csc(-c3cc4cc(Cl)cc(Cl)c4oc3=O)n2)cc1`, the displacement was 75%.

Regarding `O=C1c2ccccc2C(=O)C1(Nc1ccc(F)cc1)c1ccccc1`, the displacement was determined as 17.4%.

As for `O=C(NC1=Nc2cccc3cccc1c23)c1cccc(C(F)(F)F)c1`, the displacement was found to be 62.1%.

For the compound `CCOC(=O)c1c(-c2ccccc2)oc2ccc(O)c(CN3CCCC(C)C3)c12` (configuration not stated), the displacement turned out to be 11%.

For `O=C1CC(N(Cc2ccco2)C(=S)NCCc2ccccc2)C(=O)N1c1ccc(F)cc1` (configuration not stated), the displacement was found to be 27.4%.

Regarding `COc1ccc(C2=NC(=Cc3cccc4ccccc34)C(=O)O2)cc1`, the displacement worked out at 108%.

Consider `Cc1ccccc1-n1c(C)cc(/C=N/NC(=O)CN2CCOCC2)c1C`, for which the displacement was -22.2%.

For the compound `CCOC(=O)COc1ccc2cc(-c3nc4ccccc4o3)c(=O)oc2c1`, the displacement came out at 8.8%.

In the case of `O=c1[nH]c(=O)n(-c2cccc(C(F)(F)F)c2)c(O)c1C=C1C=CC=N1`, the displacement was 6.3%.

Turning to `Cc1cc(C=C2C(=O)NC(=O)NC2=O)c(C)n1-c1ccc(F)cc1`, the displacement was 4.7%.

As for `COc1ccc(NC(=S)NC(=O)c2cccs2)cc1`, the displacement came to -9.3%.

In the case of `CC(C)(C)C1(O)CC(C(F)(F)F)=NN1C(=O)COc1ccccc1` (configuration not stated), the displacement was -7.4%.

Turning to `CCOc1ccc(C(=O)Nc2cccc(C(C)=O)c2)cc1`, the displacement was 9%.

Turning to `COc1cc(OC)c(C(=O)N2CC(=O)Nc3ccccc32)c(OC)c1`, the displacement is 4.9%.

Consider `CC(=O)Oc1ccc(/C=c2\sc3nc4ccccc4n3c2=O)cc1`, for which the displacement is 28%.

For the compound `COc1cc(C(=O)N2CCN(Cc3cccc(C(F)(F)F)c3)CC2)cc(OC)c1OC`, the displacement was 3.1%.

Regarding `Cc1cc(C)c(-n2c(O)c(/C=C3\C=Nc4ccccc43)c(=O)[nH]c2=O)c(C)c1`, the displacement came out at -4.1%.

With `COc1ccc(/C=C2/SC(=S)N(Cc3ccccc3)C2=O)c2ccccc12`, the displacement was found to be 60.2%.

As to `CCc1nc2ccccc2n1CC(O)COC1CCCCC1` (configuration not stated), the displacement worked out at -10.7%.

On to `O=C(Nc1ccc([N+](=O)[O-])cn1)c1cc(-c2ccc(Cl)c(Cl)c2)nc2ccccc12`, for which the displacement was found to be 52.4%.

For the compound `COc1ccc(/C=C/C(=O)c2ccc([N+](=O)[O-])cc2)cc1`, the displacement is 105%.

Consider `Cc1c(C(=O)O)cccc1-n1c(=O)c2cc3c(=O)n(-c4cccc(C(=O)O)c4C)c(=O)c3cc2c1=O`, for which the displacement stood at 14%.

As for `CCC(=O)NC(Nc1ccc(OC)cc1)(C(F)(F)F)C(F)(F)F`, the displacement was -2.7%.

Take `O=[N+]([O-])c1cccc(S(=O)(=O)NCc2ccccc2)c1`: the displacement was -3.3%.

Regarding `COC(=O)c1c(-c2cc(C)ccc2C)csc1N`, the displacement was determined as -6.2%.

For the compound `Nc1nnc(SCC(=O)N2c3ccccc3Sc3ccccc32)s1`, the displacement was -2%.

Regarding `Cc1cc(N[C@@H]2O[C@@H](C)[C@H](O)[C@@H](O)[C@H]2O)c([N+](=O)[O-])cc1C`, the displacement was found to be 6.5%.

On to `O=C(Nc1cccc(Br)c1)c1ccc([N+](=O)[O-])cc1`, for which the displacement turned out to be 12.7%.

Take `CCOC(=O)C1=C(C)N=c2s/c(=C\c3ccccn3)c(=O)n2C1c1ccc(OC)c(OC)c1` (configuration not stated): the displacement is 42.1%.

With `CCN1C(=O)/C(=C\c2ccc(C)cc2)C(C(=O)OC)=C1C`, the displacement was found to be 86.2%.

Consider `O=C(NCCC(c1ccccc1)c1ccccc1)C(F)(F)F`, for which the displacement is -1.5%.

Regarding `CC1(C)Cc2ccccc2C(N/N=C/c2ccc(Cl)cc2)=N1`, the displacement worked out at -3.6%.

For the compound `O=c1c(-c2nc3ccccc3s2)coc2cc(OCc3ccc([N+](=O)[O-])cc3)ccc12`, the displacement was 6.2%.

Take `CC(=O)Nc1ccccc1NC(=O)COc1ccccc1C`: the displacement was 11.1%.

As for `COc1ccc(C2=C/C(=C\c3ccc(OC(C)=O)cc3)C(=O)O2)cc1`, the displacement was found to be 110%.

Take `Cc1onc(-c2ccccc2Cl)c1C(=O)Nc1sc(C)c(C)c1C#N`: the displacement was 13.6%.

Take `COC(=O)C1=C(C(=O)OC)SC(=C2C(=S)C(C)(C)N(C(=O)c3cccc(F)c3)c3ccc(OC)cc32)S1`: the displacement came out at -7.9%.

On to `CCC(=O)Nc1ccc(NC(=O)/C=C/c2ccc(-c3ccc(Cl)cc3Cl)o2)cc1`, for which the displacement was found to be -14.5%.

Turning to `CCOC(=O)c1ccc(-c2ccc(/C=C3/SC(=S)N(CC)C3=O)o2)cc1`, the displacement was 31%.

As to `CC1=NN(c2cccc(Cl)c2)C(=O)/C1=C/C=C/c1cccc([N+](=O)[O-])c1`, the displacement turned out to be 13.6%.

With `Cc1ccc(NC(=O)/C=C/C(=O)c2ccccc2)cc1`, the displacement is 54.6%.

Turning to `Clc1ccccc1C=NN1CCN(Cc2ccccc2Cl)CC1`, the displacement was -2.4%.

With `O=C(c1cccc(F)c1)N1CCN(c2ccc([N+](=O)[O-])cc2)CC1`, the displacement was determined as 118%.

(Values after PubChem BioAssay AID1240 (Sanford-Burnham Center for Chemical Genomics, 2008).)
